Source: PubChem BioAssay
The list is not random: actives were taken first. Their share in the collection is about 4%.
KKLEB tox – counter-screen for CF NF-kB inhibitors: cytotoxicity; 0.36% of 360,000 active; KKLEB CF airway cells viability, ATPlite luminescence, overnight; active compounds read low; cells stimulated with P. aeruginosa culture filtrate; activity change (cytotoxicity), % at 5 µM;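 active means corrected activity change at or below -50% at 5 µM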
CF NFkB inh – cystic fibrosis NF-kB activation inhibition. KKLEB NF-kB-GFP reporter, PAF-induced, GFP fluorescence overnight. inhibition, % at 5 µM. 0.86% of 360,000 active. AID 588850;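 active means at least 50% inhibition at 5 µM, scaled per plate between neutral and stimulator controls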;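 further: PAF is a Pseudomonas aeruginosa culture filtrate used as stimulus; plate controls were PAF-stimulated DMSO wells for no effect and unstimulated DMSO wells for full effect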
TWEAK Fn14 block – TWEAK-Fn14 signaling inhibition; AID 1159606; TWEAK-stimulated Fn14 reporter cells, luciferase luminescence, 8 h; inhibition, % at 10 µM; 2% of 360,000 active; in the data active means inhibition above about 50%
Peg3 prom inh – reduces Peg3 promoter-driven luciferase expression in HeLa | 1.7% of 360,000 active | HeLa PEG-Prom luciferase reporter, luminescence, overnight | inhibition, % at 20 µM | AID 588405;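 active means inhibition of at least 50% at 20 µM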
TROY NFkB inh – TROY signaling inhibition; Q293 LMP1-TROYcd NF-kB luciferase reporter, 4 h; AID 1347056; 0.98% of 360,000 active; inhibition, % at 10 µM;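 active means compounds whose plate-normalised and pattern-corrected inhibition of the luciferase reporter signal at the single screening dose is 50% or more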
HIF-2a block – HIF-2a inhibition; 786-0 RCC cells HIF-2a reporter, luciferase luminescence, overnight; inhibition, % at 18.8 µM; 0.72% of 360,000 active; AID 624352;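 active means inhibition of the luminescence signal of 40% or more relative to plate controls, in a single-dose primary screen at 18.75 µM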
Numbers without * were called inactive; . = not tested or not shown.

SMILES	KKLEB tox	CF NFkB inh	TWEAK Fn14 block	Peg3 prom inh	TROY NFkB inh	HIF-2a block
COc1ccc(C(=O)O)cc1S(=O)(=O)N1CCSCC1	1	-23	1	4	-15	10
CCS(=O)CCSc1nc2ccccc2s1 (stereo not given)	4	-6	80*	-39	60*	-25
CN(C)c1ccc2cc(S(=O)(=O)O)cc(O)c2c1	13	-6	28	20	2	6
COc1ccc(C(CNC(=O)C(C)c2ccc3cc(OC)ccc3c2)N(C)C)cc1 (stereo not given)	-7	-2	63*	-30	8	-23
CCOc1cc(C(=O)O/N=C(\N)c2ccccn2)cc(OCC)c1OCC	1	-3	-31	84*	24	-56
CCN1CCN(c2cc(C)c3cc(NC(=O)CCC(=O)Nc4ccc(OC)cc4OC)ccc3n2)CC1	4	-18	4	4	-11	-26
CC(=O)C1=C(C)NC(SCC(N)=O)=C(C#N)C1c1cccnc1 (stereo not given)	4	2	10	15	4	-12
Cn1c(=O)c2[nH]c(CCCCc3nc4ccccc4[nH]3)nc2n(C)c1=O	-19	30	16	0	15	5
CC(=O)c1c(Nc2ccc3c(c2)OCCO3)oc(C)cc1=O	5	-22	70*	-69	39	-50
COCC(=O)N1CCC(Oc2ccc(C(=O)NCCCn3cccn3)cc2)CC1	4	4	-1	8	5	9
COc1ccccc1NC(=O)N(Cc1cccs1)Cc1cc2cc3c(cc2[nH]c1=O)OCO3	-12	21	67*	53*	18	32
C=CCN=c1scc(-c2ccc(F)cc2)n1/N=C/c1ccccn1	-1	5	-6	-231	-9	-230
O=C(CN1C(=O)c2ccccc2S1(=O)=O)NCc1ccccc1Cl	-1	7	-9	-3	-5	5
COc1ccccc1N1CCN(CC(=O)Nc2cc(C)nn2-c2nc(C)cc(C)n2)CC1	-6	21	14	52*	5	11
Cc1ccc(C)c(NC(=O)[C@@H]2CCCN2S(=O)(=O)c2ccccc2F)c1	-10	-15	-2	16	-1	13
Cc1sc2ncnc(N3CCC(C(=O)N(C)CC(=O)Nc4ccccc4Cl)CC3)c2c1C	-3	46	32	49	25	22
Nc1cccc(-c2cc3ccccc3oc2=O)c1	1	2	60*	-61	67*	41*
CCn1c(/C=C/N(C(C)=O)c2ccccc2)[n+](CCCS(=O)(=O)[O-])c2cc(Cl)c(Cl)cc21	5	0	-11	-12	10	8
COc1cc(CC(NC(C)=O)C(=O)NC2CCN(C(=O)C3CC3)CC2)cc(OC)c1 (stereo not given)	-3	-6	13	-7	55*	11
CC(=O)Nc1ccc(N2CCOCC2)c(S(=O)(=O)Nc2ccccc2Cl)c1	17	-25	16	-2	-11	-4
CN1CCN(c2ccccc2NC(=O)Cn2ncc3c([nH]c4ccccc43)c2=O)CC1	6	14	11	-3	-4	20
COc1ccc(NC(=O)COC(=O)c2c3c(nc4ccccc24)CCCC3)cc1	13	-10	59*	34	42	-19
Cc1c(Cc2ccccc2)c(=O)oc2cc(OCC(=O)NCC(O)c3ccccc3)ccc12 (stereo not given)	-16	1	-4	7	27	5
CCOc1ccc(NC(=S)NNc2ccnc3cc(Cl)ccc23)cc1	14	-16	19	2	-6	0
Cc1ccc(SCc2cc(=O)[nH]c(SCC(=O)Nc3cc(Cl)ccc3Cl)n2)cc1	7	5	-12	14	59*	20
SMILES	KKLEB tox	CF NFkB inh	TWEAK Fn14 block	Peg3 prom inh	TROY NFkB inh	HIF-2a block
COc1ccccc1OCCC(=O)OCC(=O)NCc1ccc(Cl)cc1	2	-4	17	10	0	15
O=C(c1cc(-c2ccc3c(c2)OCO3)on1)N1CCCCC1	-13	17	78*	-60	48	-21
Cc1ccc(-c2nc3cc(NC(=O)C(C)C)ccc3o2)cc1C	-8	-13	86*	-57	80*	-58
C/C(=N\NC(=O)c1ccc(-c2ccccc2)cc1)C1C(=O)c2ccccc2C1=O	-7	29	46	37	56*	6
CC(=O)Nc1c(Br)cc2c(c1Br)C(=O)c1ccccc1-2	-6	0	27	-5	-6	-18
CC1=CC(=O)C=C/C1=C(/c1ccc(O)cc1C)c1ccccc1S(=O)(=O)O	6	28	0	79*	9	9
CC(C)(C)c1ccc(C(=O)Cn2cnnc2C#N)cc1	-4	10	-17	-25	-25	-50
CN(Cc1nccn1C)C(=O)CC1C(=O)NCCN1Cc1ccc(F)cc1Cl (stereo not given)	31	-10	11	-6	8	11
COc1cc(/C=C2/SC(=S)NC2=O)ccc1OS(=O)(=O)c1ccc(C)cc1	-27	46	40	41	59*	6
O=C(Cc1ccc([N+](=O)[O-])cc1)Nc1cccc(C(=O)N2CCOCC2)c1	-2	-12	-5	7	-10	5
CCN(CC)S(=O)(=O)c1ccc(N2CCc3ccccc3C2)nc1	-5	25	29	-77	10	-79
Cc1nc2cc(NCc3cc([N+](=O)[O-])ccc3O)ccc2n1Cc1ccccc1	-3	2	53*	7	80*	-71
Cc1nc2ccccc2n1CC(O)COc1ccc(Br)cc1 (stereo not given)	2	-6	33	1	2	10
Cc1nc(-c2ccc(NC(=O)c3ccccc3)cc2)cs1	-35	-23	68*	-92	19	-78
CCCCNc1c(-c2cccc(-c3cc(C(C)=O)cs3)c2)nc2cc(C)ccn12	-10	10	24	60*	-1	-101
COC(=O)c1cc2ccccc2c(=O)s1	-1	-16	85*	-14	.	-6
O=C(Cn1ccc2ccccc2c1=O)NCCC(=O)Nc1ccc2c(c1)OCCO2	-6	4	57*	-7	36	14
O=C(CSc1nc2ccc([N+](=O)[O-])cc2[nH]1)NC1CCCCCC1	-8	9	61*	31	49	-4
Cc1ccc(-c2nc(S(=O)(=O)c3ccc(C)cc3)c(N3CCOCC3)o2)cc1	-6	7	65*	6	14	-7
O=c1c2c(nc3cc(-c4ccccc4Cl)[nH]n13)CCS2	-3	2	63*	-203	-2	-144
CCN(CC)S(=O)(=O)c1ccc2c(c1)c(=O)c(C(=O)NCCc1ccc(OC)c(OC)c1)cn2C	10	-7	-63	0	-5	20
CC(C)CN1CCC1(C)C(=O)Nc1cc(-c2ccccc2)nn1C (stereo not given)	-9	4	-11	6	4	-13
CCC(=O)NCCNc1nc2cc(C)c(C)cc2cc1C#N	4	-5	-16	-68	-12	-91
